Assay results published in the supplement of paper PMC11417369.
± gives the standard deviation of the averaged measurements. In all, about 25,000 sequences were measured (“ln(normalized median fluorescence intensity)”: median about 10, highest 2% from about 12 on). The list comes from a sample in which the highest values are over-represented; it also holds similar and randomly drawn sequences.

These sequences were tested on PfAP2-G AP2 domain (GST-tagged) (assay: gcPBM binding intensity (ln(normalized median fluorescence intensity)); higher = stronger DNA binding).
Summary of the method: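 An Agilent 4 × 180k array of primer-extended double-stranded 36-bp intergenic genomic probes, with negative controls, was incubated for 1 h with GST-tagged P. falciparum DNA-binding domains expressed in E. coli. Alexa488 anti-GST antibody detected bound protein, scanned at 488 nm. Binding intensity is the highest Masliner-normalised natural-log median intensity across replicate spots of either probe orientation.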

Sequence	gcPBM binding intensity (ln)
TATATATGTATCAAGTGTACAGTTTTAAAAAAAAAA [XGTACX_site6011]	11.4 ± 0.87
AAATTATATATAAAATGTACATATGTAGGTAATTTT [XGTACX_site5047]	10.9 ± 0.49
ATAAATTGTTCTTTTTGTGTAAACAGAATATTAAAA [CACACA_negctrl_site1022]	10.1 ± 0.21
AATAATGTATGAAATAAACACACAAGTAAGTACATA [CACACA_site8776]	11.7 ± 0.91
TATATTATAGGTTGTGTACACATATTATATAGTACT [CACACA_site4583]	11.6 ± 0.88
ATATATATAATAAATACACACATTTATATAGATAAA [CACACA_site3254]	9.925 ± 0.092
ATATTATTTTAAAGTACACACATATATTAAGATATA [CACACA_site5306]	11.4 ± 1
AGGAGGTCAGTTCACAGTACCCAGAAACTCTACGAG [XGTACX_site2006]	11.1 ± 0.73
TTTTTTTTTTTTTTTTGTACATAATTATATATTTAC [XGTACX_site7540]	10.9 ± 1
TATATTATTATGCATAGTACGTACTGTGATAAGAAT [XGTACX_site2956]	11.4 ± 0.8
TCATATTCCAAAAAAAAAAAAAAAAAAAAAAAAATA [CACACA_negctrl_site1293]	9.66 ± 0.3
TATAAGCTAAGTTGTTGTACAAAAAGGAAAAGTATA [XGTACX_site3741]	11.1 ± 0.59
TAAAAGTATATATATACACACATAAATATATATGTA [CACACA_site663]	9.86 ± 0.14
CTTTAACCTTTTTATTGTACTTTTAATATTTTAAAA [XGTACX_site4457]	11.4 ± 0.86
TAACAATAACTTTATACACACATAATATAAATATAT [CACACA_site7635]	9.87 ± 0.014
ATAATAAATTATTATGTACACACATAATAGTATATA [CACACA_site8538]	11.3 ± 0.88
GGTGCACCCATATACACACACAAATACAATGATAAA [CACACA_site1132]	10.6 ± 0.76
TATGAGGAAACGTGGTGTACTTTTTTTTAATAAAAA [XGTACX_site1351]	11.6 ± 0.93
TATATTAAAATTTACTGTACTTTTTTTATTTTAAAA [XGTACX_site4077]	11.6 ± 1.1
AAAAAAAAAAGAAAGAGTACTTTTTCAATACATATA [XGTACX_site2468]	11.1 ± 0.7

Sequence	gcPBM binding intensity (ln)
AATAATTCTTAAAGGTGTACAATATGTATATAAGAA [XGTACX_site595]	11.7 ± 0.6
TGGTGATATACGAAATGTACGCAAATCACAAAATAA [XGTACX_site8836]	11.5 ± 0.98
GTAATTATATACATACGTACATACACATATGTATAT [XGTACX_site4149]	11.3 ± 0.65
TAAACAGTATGCAACGCATGCGTTGTTATATATAAA [TGCATGCA_site232]	9.88 ± 0.042
TTTTTAATTTTTTTTAAACACACACCGTACATTCAA [CACACA_site7925]	10.8 ± 0.61
AATAAATAAATATATTGTACATATATATATATATAT [XGTACX_site8627]	11 ± 0.53
AATAATATATGGTGTACACAAAAGTATAAATAATTT [CACACA_site5338]	11.9 ± 1
TGGTTAATATGTGAAAGTACATATTATATTAAAATG [XGTACX_site2636]	11.1 ± 0.58
AAAAATATAATATAATGTACACATAAACAAAAAAAA [XGTACX_site3658]	11.4 ± 0.84
CGTTAAAGGGAATGTATACACACGTTTCTCTATGTT [CACACA_site1198]	10.2 ± 0.16
TTTATTTTGATTTAATGTACAAATAGTAAAACAAAA [XGTACX_site4789]	10.9 ± 0.49
ATATATATATATATATGTACATATGTTAATCTGCAT [XGTACX_site1068]	11.2 ± 0.7
AGGTCATACATAAAATGTACATATATATAAATATAT [XGTACX_site7147]	10.9 ± 0.54
AAAAATATAATATAATGTACACAAAAAAAAAAAAAT [XGTACX_site4914]	11.6 ± 0.91
AATTTTATTTAATTTTTTTGGGAAATGATAAAATTT [CACACA_negctrl_site934]	9.88 ± 0.2
CATATACACGAACACACACACATATATATATATATA [CACACA_site4437]	10.5 ± 0.68
AGATATATATTTTATTGTACACATTAAAGTATAAAA [XGTACX_site7194]	11.5 ± 1.1
ATAAAACAAATGAGTACACACACATAAAAATTGAAA [CACACA_site7949]	11.6 ± 1.2
TAATATTTTTTGTGTACACATATATATATATATATA [CACACA_site5504]	11.7 ± 0.88
TTTATTATTATATTATTTTAATTTTTCTTTAGTACA [GTGCAC_negctrl_site392]	10.29 ± 0.099

Sequence	gcPBM binding intensity (ln)
TATATATAAGAAAAAAGTACAGATATATATATATTC [XGTACX_site4788]	11.6 ± 1.1
ATTTTATAACATTCATGTACACATTTCATTTATTTG [XGTACX_site3028]	11.3 ± 0.77
TAAATAGATGTTTTATGTACGTATAAATAAAAAAAA [XGTACX_site3412]	11.7 ± 0.88
TGAATATAACAAATATGTACTTAAAATTGTTATATT [XGTACX_site5679]	11.1 ± 0.76
CTTTTTTTCTTTCCAAGTACTAAATTCATACAAATT [XGTACX_site2605]	10.8 ± 0.51
ATGTCTATATATTAAGGTACACATATATGCTATTCA [XGTACX_site6008]	11.1 ± 0.57
TTTATATGTATTAAGTGTACACATATAATGTGTTTT [XGTACX_site4890]	11.6 ± 0.87
AAAGAATTTGCATATACACACAAAAAAATATATACA [CACACA_site386]	10.03 ± 0.035
AACACGCACAGACACACACACAAAAATGATTAAAAA [CACACA_site7195]	10.6 ± 0.67
ATAGAATAATATTGTAGTACTAAAAATATTCATTTT [XGTACX_site6447]	11.4 ± 0.92
TAGTATAAAATTATGTGTACACAAATATAACTTTTC [XGTACX_site5971]	11.6 ± 0.78
TATACACATATATACACACACATATATAAATAAATA [CACACA_site7579]	10 ± 0.23
AATTATATAAGCCACGCATGTGTGCATAAAAATACA [TGCATGCA_site114]	10.2 ± 0.14
CACAGACACCCATACACACACATACCCATATATATA [CACACA_site5023]	10.4 ± 0.26
ATATATTTTCAAAAAAGTAAATCAAAATAAATATAT [TGCATGCA_negctrl_site319]	9.84 ± 0.085
TTTATTTTTCCATATGCACACACACCGTATATATAA [CACACA_site8293]	10.3 ± 0.16
TGGCACTAAAAAAATAAACACACAGATTTATATAAT [CACACA_site8386]	9.81 ± 0.18
TTACATGTAAAAGGTACACACATTAGATATACAAAT [CACACA_site6651]	11.3 ± 0.84
